For 118 compounds, outcome results are on record in PubChem BioAssay AID489018 (Southern Research Specialized Biocontainment Screening …, 2010).

Molecules are shown by their SMILES. The campaign covered roughly 2,300 compounds. About 350 (15%) were called active. How the calls were made is not given here. The list is a sample of the results. Measured potencies and affinities stand elsewhere.

This experiment in a line: HepG2 cell cytotoxicity, dose response, cytotoxicity control for non-replicating M. tuberculosis project (AID 489018).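 Further: HepG2 human liver cells.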 To be noted: series mostly up to 20 µM.
Regarding `Cc1cc(C)c(C(=O)COC(=O)c2ccc([N+](=O)[O-])o2)cc1C`, the compound was called inactive.
To `COc1ccc2cc(C(=O)C3CCCN(Cc4cccc(C)n4)C3)ccc2c1` (stereo not drawn) belongs “inactive”; to `CCCCOc1ccc(NC(=O)CN2CCN(Cc3ccccc3)CC2)cc1`, “inactive”.
To `CC(C)(C)c1ccccc1OCCOCCN1CCCCCC1` belongs “inactive”.
To `CS/C(Nc1cc(Cl)ccc1Cl)=C(/C#N)C(=O)c1ccco1` belongs “inactive”; to `Cc1[nH]c2ccccc2c1C(=O)COC(=O)c1ccc([N+](=O)[O-])s1`, “inactive”; to `c1ccc(Nc2nc(-c3ccccn3)cs2)cc1`, “inactive”.
Regarding `c1ccc(-c2n[nH]c(-c3ccccn3)n2)nc1`, the result was inactive.
To `COC(=O)C(C)Oc1ccc2cc(-c3ccccc3)c(=O)oc2c1` (stereo not drawn) belongs “inactive”; to `O=C(CCS(=O)(=O)Cc1ccccc1)Nc1ncc([N+](=O)[O-])s1`, “inactive”; to `O=S(=O)(c1ccc(OCC2CO2)cc1)c1ccc(OCC2CO2)cc1` (stereo not drawn), “inactive”.
The entry for `Cc1ccccc1C(=O)NN1CC(C(=O)OCc2ccc(Cl)c(Cl)c2)CC1=O` (stereo not drawn) is “inactive”.
The entry for `CCC(C)c1ccc(OCCn2ccnc2)cc1` (stereo not drawn) is “inactive”.
In the case of `Cc1ccc2nc(C)c3c(c2c1)COC3`, the result was inactive.
The entry for `Cc1[nH]n(-c2cccc(Cl)c2)c(=O)c1/C=N/n1c(C)nc2ccccc2c1=O` is “inactive”; for `CC(C)(C)NCC1(CO)SC(N)=NC1=O` (stereo not drawn) it is “inactive”; for `CCOC(=O)/C=C1\Nc2ccccc2OC1=O` it is “inactive”.
To `COc1cc(NC(=O)C/C(C)=N/NC(=O)c2cccs2)c(OC)cc1Cl` belongs “inactive”; to `O=C(Nc1nnc(-c2ccco2)o1)c1cccc2ccccc12`, “inactive”; to `COC(=O)c1cc(-c2ccc(OC)cc2)on1`, “inactive”.
To `COc1ccc(/C=C/c2nc3ccccc3c(=O)o2)cc1` belongs “inactive”; to `CC(=O)c1ccc(OC(=O)c2ccc(-n3nc(C)cc3C)cc2)cc1`, “inactive”; to `Cn1nnc(NC(=O)COc2ccc(C3CCCCC3)cc2)n1`, “inactive”.
As to `O=Cc1ccnc(-c2ccc(OC(=O)c3ccco3)cc2)n1`, the outcome was inactive.
Turning to `Cc1ccc(N/N=C2\CS(=O)(=O)N(C)c3ccsc32)cc1`, the result was inactive.
Take `COc1cccc(NC(=O)c2ccc(C(=O)c3ccccc3)o2)c1`: the call was inactive.
To `O=C(N/N=C/c1ccccn1)c1cccc([N+](=O)[O-])c1` belongs “inactive”.
Regarding `O=C(N/N=C/c1ccccn1)c1cc([N+](=O)[O-])cc([N+](=O)[O-])c1`, the outcome was inactive.
To `COc1cc(OC)cc(C(=O)NNC(=O)c2ccccn2)c1` belongs “inactive”; to `O=C(N/N=C/c1ccc(Br)s1)c1cccnc1`, “inactive”.
Take `COc1ccc(OCC(=O)NNC(=O)c2ccccn2)cc1`: the result was inactive.
To `COc1ccc(C(=O)N/N=C/c2cccc3cccnc23)cc1` belongs “inactive”.
The entry for `O=C(N/N=C/c1ccc[nH]1)c1cccnc1` is “inactive”; for `Cc1ccc2[nH]c(C)c(CCNC(=O)c3cc4cc([N+](=O)[O-])ccc4oc3=O)c2c1` it is “inactive”; for `Cc1cccc(NCCC(=O)c2ccc([N+](=O)[O-])cc2)c1C` it is “inactive”.
To `CC(C)c1ccc(C2=C(O)c3ccccc3C(=O)C2=O)cc1` belongs “inactive”; to `O=C(CC1CCCC1)OCn1nnc2ccccc2c1=O`, “inactive”.
Take `O=C(c1cc([N+](=O)[O-])cc([N+](=O)[O-])c1)N(Cc1nnc(-c2ccccc2Cl)o1)C1CC1`: the compound was called inactive.
For the compound `O=C1N/C(=N\c2ccccn2)SC1Cc1ccc(Cl)cc1` (stereo not drawn), the compound was called inactive.
The entry for `COc1cc(/C=C/c2ccc3c([N+](=O)[O-])cccc3n2)ccc1OCC(=O)O` is “inactive”; for `CCCOc1ccc(-c2nc(C#N)c(NCCCn3ccnc3)o2)cc1` it is “inactive”.
To `O=C(CCSc1nnc(-c2ccccc2)o1)N1CCOCC1` belongs “inactive”; to `Cc1onc(-c2ccccc2)c1C(=O)O/N=C(\N)c1ccc([N+](=O)[O-])o1`, “inactive”; to `O=C(COC(=O)c1ccc(Br)o1)NCCCc1ccccc1`, “inactive”.
On to `Oc1ccccc1Nc1nc(NCC2CCCO2)c2ccccc2n1` (stereo not drawn), for which the result was inactive.
To `O=C(c1ccc([N+](=O)[O-])s1)N1CCN(c2cccc(Cl)c2)CC1` belongs “inactive”; to `Cc1ccc(-c2nn(-c3ccccc3)cc2/C=N/NC(=O)c2ccncc2)o1`, “inactive”; to `NC(N)=N/N=C/c1cn(-c2ccccc2)nc1-c1cccs1`, “inactive”.
The entry for `O=c1oc(-c2cccs2)nc2c1cnn2-c1ccccc1` is “inactive”; for `O=C(N/N=C/c1cccc2nccnc12)c1ccncc1` it is “inactive”.
To `CC(C)(C)Sc1ccc2nc3c(n2c1)CCCC3` belongs “inactive”.
As to `CCOC(=O)C(Nc1ccc2ccccc2c1)C(=O)OCC`, the call was inactive.
The entry for `CC1Cc2ccccc2N1C(=O)COC(=O)c1ccc(Cl)nc1` (stereo not drawn) is “inactive”; for `O=C(N/N=C/c1ccc([N+](=O)[O-])s1)c1cccc(Br)c1` it is “inactive”.
To `O=C(CNC(=O)c1cccc(F)c1)N/N=C/c1ccc([N+](=O)[O-])s1` belongs “inactive”.
To `COC(=O)N/N=C/c1ccc([N+](=O)[O-])s1` belongs “inactive”; to `O=C(N/N=C/c1ccc([N+](=O)[O-])s1)c1ccccc1`, “inactive”.
As to `Cc1ccc(C(=O)N/N=C/c2ccc([N+](=O)[O-])s2)cc1`, the result was inactive.
For the compound `CCOC(=O)N/N=C\c1ccc([N+](=O)[O-])s1`, the outcome was inactive.
The entry for `O=C(N/N=C/c1ccc([N+](=O)[O-])s1)c1ccncc1` is “inactive”; for `CC(C)(C)OC(=O)N/N=C\c1ccc([N+](=O)[O-])s1` it is “inactive”.
The entry for `Oc1oc(-c2ccco2)nc1C=Nc1cccc(Cl)c1` is “inactive”.
To `CCCCOC(=O)C1CCCC(C(=O)OCCCC)N1` (stereo not drawn) belongs “inactive”; to `COC(=O)COc1ccc(S(=O)(=O)N2CCCCCC2)cc1`, “inactive”; to `O=C(CNC(=O)c1ccco1)OCc1ccc(C(=O)Oc2ccccc2)cc1`, “inactive”.
As to `Cn1c(-c2cccc([N+](=O)[O-])c2)cnc1NCc1cccc(F)c1`, the call was inactive.
`Cc1ccc(C)c(-c2csc(NC(=O)c3cnccn3)n2)c1`: the result was inactive.
The entry for `O=C(Nc1nnc(-c2ccccn2)o1)c1cccc(Cl)c1` is “inactive”; for `COCCOC(=O)c1c(C)oc2ccc(OC(=O)c3ccco3)cc12` it is “inactive”.
To `O=C(Nc1nnc(-c2ccc(Br)cc2)o1)C1=COCCO1` belongs “inactive”; to `O=C(c1ccc(-c2ccc([N+](=O)[O-])cc2)o1)N1CCCCCCC1`, “inactive”; to `FC(F)(F)c1nnc2ccc(Cl)nn12`, “inactive”.
Turning to `Cc1cc(N/N=C/c2ccccc2O)c2ccccc2n1`, the compound was classed as inactive.
On to `COc1cc(/C=N/Nc2cccc3cccnc23)cc(OC)c1O`, for which the outcome was inactive.
`COc1ccc(Nc2ccccc2N)cc1`: the call was inactive.
Take `COc1ccc2nc(/N=C(\N)NC(=O)C(C)(C)C)nc(C)c2c1`: the call was inactive.
To `COc1ccc(/C=N/Nc2cc(C)nc(-n3nc(C)cc3C)n2)cc1` belongs “inactive”; to `Cc1nnc(N/N=C/c2ccc(Br)cc2)n1N`, “inactive”; to `O=C(c1ccccc1)c1nc[nH]c1C(=O)Nc1ccccc1`, “inactive”.
In the case of `COC(=O)C(O)(c1ccc(NC(=S)NC(=O)c2ccccc2)cc1)C(F)(F)F` (stereo not drawn), the result was inactive.
To `O=C(N=Nc1c(O)[nH]c2ccc(Br)cc12)c1ccccc1-n1cccc1` belongs “inactive”; to `O=C(Oc1ccccc1)c1ccc(NC(=O)c2ccco2)cc1`, “inactive”.
For `O=C1NC(=O)C(=Cc2ccc(Oc3ccc([N+](=O)[O-])cc3)cc2)C(=O)N1`, the compound was classed as inactive.
The entry for `c1ccc2sc(SCc3ccc(-c4nnco4)cc3)nc2c1` is “inactive”.
To `CCCCNC(=O)Nc1nnc(-c2ccc(Cl)cc2)o1` belongs “inactive”.
Consider `CC(NC(=O)c1cc([N+](=O)[O-])cc([N+](=O)[O-])c1)c1ccc(-n2ccnc2)cc1` (stereo not drawn), for which the outcome was inactive.
Turning to `Cc1cccc(OCCN2CSC(=S)N(C)C2)c1`, the compound was classed as inactive.
The entry for `Clc1ccc(OCCCNCc2ccccc2)c2ccccc12` is “inactive”; for `COC(=O)C1CC(=O)N(c2ccc(OCc3ccccc3Cl)cc2)C1` (stereo not drawn) it is “inactive”; for `COc1cc(CNCCc2ccccc2)cc(Br)c1OCC(=O)Nc1ccccc1C` it is “inactive”.
To `COc1cc(CNC2CCCC2)cc(Cl)c1OCc1ccc(F)cc1` belongs “inactive”.
With `Clc1cccc(CNCCNCc2cccc(Cl)c2)c1`, the compound was classed as inactive.
`Clc1ccc(Cl)c(OCCCCNCc2ccccc2)c1`: the compound was called inactive.
`N#C/C(N=Nc1ccccc1O)=N\Nc1ccccc1O`: the compound was classed as inactive.
The entry for `O=C(OCC#CCSc1nc2ccccc2o1)c1ccco1` is “inactive”; for `O=C(CCNc1ccc(Cl)cc1)c1cccs1` it is “inactive”.
To `O=C(N/N=C/c1ccccn1)c1cccc(S(=O)(=O)Nc2ccccc2Cl)c1` belongs “inactive”.
The entry for `CC(=O)Nc1nc2ccccc2n1CCOc1ccccc1Cl` is “inactive”; for `COc1cccc2cc(-c3nc4ccccc4o3)c(=O)oc12` it is “inactive”; for `NC(=O)c1ccc(N=Cc2ccc([N+](=O)[O-])s2)cc1` it is “inactive”.
On to `CCC(C)(C)c1ccc(OCC(=O)Nc2ccncc2)cc1`, for which the result was inactive.
For `Cc1nnc(N/N=C/c2ccc(-c3ccc(Br)cc3)o2)n1N`, the result was inactive.
The entry for `O=C(Nc1nnc(-c2ccc(Cl)cc2)o1)c1nc2ccccc2s1` is “inactive”.
To `Cc1ccc2nc(CCc3nc4ccc(C)cc4[nH]3)[nH]c2c1` belongs “inactive”; to `O=C(CCNc1ccc(Cl)c(C(F)(F)F)c1)c1ccco1`, “inactive”.
The entry for `CN(C)CCNc1c2c(c(C#N)c3nc4ccccc4n13)CCCC2` is “inactive”; for `COc1cccc(-c2cc3nc4c(c(NCC(C)(C)CN(C)C)n3n2)CCCC4)c1` it is “inactive”; for `CSc1ccc(CNc2ncc(-c3cccc([N+](=O)[O-])c3)n2C)cc1` it is “inactive”.
Regarding `CCCCCCCC(=O)NNC(=O)c1ccc(F)cc1`, the outcome was inactive.
To `CCCCCCCC(=O)N/N=C(/C)c1c(O)cc(C)oc1=O` belongs “inactive”; to `O=C(OCc1c(Cl)cccc1Cl)c1ccccn1`, “inactive”.
The entry for `COC(=O)COc1cccc(NC(=O)COc2ccccc2)c1` is “inactive”.
To `O=C(N/N=C/C(Br)=C/c1ccccc1)c1ccncc1` belongs “inactive”; to `O=C(N/N=C/C(Br)=C/c1ccccc1)c1cnccn1`, “inactive”.
With `COc1ccc(NC(=O)CCCN2C(=O)/C(=C\c3ccco3)SC2=S)cc1`, the call was inactive.
As for `O=c1[nH]c(=O)n(Cc2ccccc2Cl)c(O)c1/C=C1/C=CC=N1`, the compound was classed as inactive.
To `c1ccc(Nc2nc(Nc3ccccc3)nc(N3CCNCC3)n2)cc1` belongs “inactive”; to `COc1ccc(CCOC(=O)c2ccc(N)c([N+](=O)[O-])c2)cc1`, “inactive”.
